Compound activity as filed in PubChem.
Hits are enriched below; roughly 6% of the tested compounds scored in any of these assays.
D1 ag = activates the human D1 dopamine receptor | HEK293 T-REx D1 cells, calcium flux, agonist mode | hit rate 1% among 360,000 | activation, % at 2 µM; in the data active = activation above about 30%; also: 0% is about no effect
Target sequence (P21728 whole entry, looked up): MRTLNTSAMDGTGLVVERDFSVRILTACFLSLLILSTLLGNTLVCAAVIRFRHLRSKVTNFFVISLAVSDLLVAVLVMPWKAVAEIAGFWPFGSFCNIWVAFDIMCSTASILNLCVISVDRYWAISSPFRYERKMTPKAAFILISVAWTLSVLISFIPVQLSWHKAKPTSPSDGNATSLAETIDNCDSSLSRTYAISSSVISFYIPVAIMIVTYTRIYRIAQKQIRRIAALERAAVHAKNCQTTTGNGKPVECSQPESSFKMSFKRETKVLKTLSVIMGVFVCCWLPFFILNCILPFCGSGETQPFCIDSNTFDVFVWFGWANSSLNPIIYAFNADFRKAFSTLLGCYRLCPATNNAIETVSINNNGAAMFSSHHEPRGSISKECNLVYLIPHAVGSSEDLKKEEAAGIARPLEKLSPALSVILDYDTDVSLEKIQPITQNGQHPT
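Inducible HEK293 T-REx D1 cells, force-coupled to calcium signalling, were plated at 4000 cells/well with tetracycline and held overnight at 30 C. After no-wash calcium dye loading, compound-evoked calcium rise over 180 s flagged agonists.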
D1 potentiator = potentiators of human D1 dopamine receptor; potentiation, % at 10 µM; HEK293 TREx D1 cells, calcium flux, dopamine EC20 potentiation; AID 504651; P21728; hit rate 0.036% among 360,000; in the data active = potentiation above about 30%; also: 0% is about no effect
D3 antag = antagonists of human D3 dopamine receptor. D3R cells, DiscoveRx beta-arrestin luminescence, antagonist mode; active compounds read low. max response, negative = inhibition, %. hit rate 2.5% among 360,000; in the data active = max response below about -50%; inconclusive = no clear call, values can overlap the other calls; also: % is scaled to controls: 0 for no effect and ±100 for the full control effect
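Cells expressing the human receptor were seeded at 1500 cells/well, incubated overnight at 37 degrees C in 5% CO2, then exposed to library compounds with dopamine controls for 90 minutes at 37 degrees C before luminescent detection.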
D3 ag = agonists of human D3 dopamine receptor; D3R DiscoveRx beta-arrestin cells, luminescence, 90 min; max activation, %; hit rate 0.58% among 410,000; AID 652048; in the data active = max activation above about 30%; also: 0% is about no effect
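Cells at 1500/well, incubated overnight, then treated with pinned compounds (dopamine as control) for 90 min at 37 degrees C. DiscoveRx reagent added for 30 - 60 minutes at room temperature; luminescence read.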
D1 antag = human D1 dopamine receptor antagonism. P21728. hit rate 3.2% among 360,000. activity change, negative = inhibition, % at 10 µM. HEK293 TREx D1 cells, calcium flux, dopamine EC80; active compounds read low; in the data active = activity change below about -30%; also: % is scaled to controls: 0 for no effect and ±100 for the full control effect
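Compound effects on dopamine-evoked calcium signalling were measured in tetracycline-induced HEK293 Trex D1 cells. Dopamine at EC80 followed a 180 s compound pre-read, and fluorescence was tracked kinetically for 180 s more.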
An asterisk follows results filed as active; ? = inconclusive; . = no result shown.

SMILES | D1 ag | D1 potentiator | D3 antag | D3 ag | D1 antag
CC(C)C(=O)Nc1ccc2c(c1)nc(CCN1CCN(c3ccccn3)CC1)n2C | 2 | 0 | 22 | 62* | 2
CC(C)Nc1nc2c(S(=O)(=O)c3cccc(Cl)c3)nnn2c2ccsc12 | 2 | -8 | . | -13 | -57*
O=C(OCC(=O)c1ccc[nH]1)c1ccc(S(=O)(=O)N2CCCCCC2)cc1 | 2 | 1 | -14 | 3 | -6
CN1CCN(c2ncnc3c2c(-c2ccccc2)cn3-c2ccc(F)cc2)CC1 | 2 | -14 | -63* | -20 | -42*
COc1cccc(NC(=O)c2sc3nc(C)c(C(=O)Nc4ccc(Cl)cc4)c(-c4ccc(Br)cc4)c3c2N)c1 | -1 | 2 | . | 5 | -1
COc1ccc([C@H]2C[C@@H](n3cc(-c4ccc(F)cc4)nn3)[C@H](O)CN2C(=O)c2cccs2)cc1 | . | . | -4 | 3 | .
CC1CCN(CCNC(=O)C2CCN(S(=O)(=O)c3cccc4nsnc34)CC2)CC1 | 3 | 8 | -27 | -12 | 10
O=C(CSc1nnc(COc2ccc(Cl)cc2)o1)N1CCCCC1 | 16 | -6 | 0 | -2 | -31*
O=S(=O)(c1ccc2ccccc2c1)N1CCN(Cc2ccccn2)CC1 | 51* | -1 | 3 | 2 | 5
CCOc1ccccc1NC(=O)C1CCN(S(=O)(=O)c2cccc3nonc23)CC1 | -2 | -4 | . | 2 | -10
CC(C)CNS(=O)(=O)c1ccc(CCC(=O)N2CCC(C(N)=O)CC2)cc1 | 4 | 6 | 5 | 4 | 10
CCOc1ccc(C(=O)NC(=S)Nc2cccc(NC(=O)c3ccco3)c2)cc1[N+](=O)[O-] | 1 | -6 | -69* | -8 | -18
Cc1cc(C)nc(Nc2ncc(O)n2-c2ccc(C)c(C)c2)n1 | 2 | 11 | -20 | -18 | 0
NCC(c1ccccc1Cl)c1c[nH]c2ccccc12 (centres undefined) | 17 | -2 | 0 | 2 | -9
N/C(=N\OC(=O)COc1ccc(Br)cc1)c1ccncc1 | 11 | -7 | -1 | -1 | -39*
S=c1[nH]cc(-c2ccccc2)n1-c1ccccc1 | 1 | 0 | -7 | -2 | 2
COc1ccc(/C(C)=N/NC(=O)c2cc(-c3cccnc3)nc3ccccc23)cc1 | -1 | -4 | 3 | 5 | 6
COc1ccc(-c2oc3ncn4nc(COc5ccccc5C)nc4c3c2-c2ccc(OC)cc2)cc1 | 2 | 1 | . | 9 | 4
CCN1CCN(C(=S)Nc2ccc3nc4n(c(=O)c3c2)CCCCC4)CC1 | 36* | -4 | 10 | -9 | -2
CC[C@H](C)[C@H]1CNC(=S)N1CC1CCN(CCC23CC4CC(CC(C4)C2)C3)CC1 | . | . | -83* | -37 | .
CCCC(=O)Nc1nnc(-c2ccco2)s1 | 0 | -1 | -66* | 4 | 1
O=C(CSc1nn(-c2ccc(Cl)cc2)c(=S)s1)NCC1CCCO1 (centres undefined) | 10 | -2 | -10 | 0 | 11
Cc1ccc(NC(=O)c2nc(S(=O)(=O)Cc3ccccc3C)ncc2Cl)cc1C | 3 | -9 | -74* | -32 | -40*
C=C(C)C(=O)Nc1cccc(C2=NOC3(C2)C[C@@H](C(N)=O)N(C(=O)c2ccc(OC)cc2)C3)c1 (some centres undefined) | 1 | -7 | 4 | 3 | -33*
O=C(NC1CCCC1)C1CCN(C(=O)c2ccc(-c3ccccc3)cc2)CC1 | 5 | -2 | -14 | -14 | -38*
SMILES | D1 ag | D1 potentiator | D3 antag | D3 ag | D1 antag
Cc1ccccc1Cc1c(C)nc2c(C(=O)NCc3ccc4c(c3)OCO4)cnn2c1C | 4 | -4 | -81* | -22 | -15
C/C(=C\c1ccccc1)CN1CCN(c2ccccc2)CC1 | 1 | -8 | -109* | -27 | -38*
Cc1ccc(S(=O)(=O)N2CCCCC2)cc1NC(=O)COC(=O)c1ccc(=O)[nH]c1 | 2 | -8 | 0 | 1 | -11
CCCNc1c(F)c(F)c2c(C)c3ccccc3nc2c1F | 41* | -6 | 0 | -2 | 4
Cc1occc(=O)c1OC(=O)Nc1ccc(Cl)c(Cl)c1 | 13 | -20 | -4 | 4 | -47*
Cc1ccc(C)c(OCCC(=O)NCCc2ccc(F)cc2)c1 | 0 | -1 | -21 | -14 | 8
